For 28 compounds, percent activity (GTP binding) results are on record in PubChem BioAssay AID761 (NMMLSC, 2007).

Screen size: about 190,000 compounds; about 400 (0.21%) were called active. Another 2% or so got no clear call; they are omitted. The sample holds actives, similar compounds and a random draw of the others, so the mix is not that of the screen. A number with no mark means an inactive call.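 Rule for the calls: active = percent activity GTP binding at least 20 points away from the 100% baseline, either down as inhibitor or up as activator; inconclusive = compound flagged as likely green fluorescent from well-wide comparison; inactive = the rest.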

In the experiment the target is Cell division control protein 42 homolog (Homo sapiens) (UniProt P60953). Nature of the experiment: modulators of GTP binding to wildtype Cdc42, primary screen, biochemical, multiplex bead flow cytometry, Bodipy-GTP (AID 761).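 Note: median bead fluorescence of bound Bodipy-FL-GTP at 100 nM; 0% = excess unlabeled GTP control and 100% = no compound control; below 100% means less GTP binding so inhibitor and above means activator.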 The note with it: GST-Cdc42 beads, at 10 µM, actives lie on both sides. (In general: A flow cytometer gives signals particle by particle.)
Chain of Cell division control protein 42 homolog (Homo sapiens) (P60953 whole entry, looked up): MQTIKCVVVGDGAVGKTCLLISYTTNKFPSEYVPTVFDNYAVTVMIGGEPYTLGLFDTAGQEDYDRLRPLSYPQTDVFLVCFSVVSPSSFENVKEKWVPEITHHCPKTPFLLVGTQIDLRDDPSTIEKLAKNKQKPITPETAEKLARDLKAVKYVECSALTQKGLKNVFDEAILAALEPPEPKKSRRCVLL
As for `O=C(Cc1ccc(F)cc1)N1CCN=C1SCc1cccc([N+](=O)[O-])c1`, the percent activity (GTP binding) was 96%.

Consider `CCOC(=O)C(NC(C)=O)C(=O)Nc1ccc(OC)cc1` (stereo not drawn), for which the percent activity (GTP binding) is 93%.

For `O=C(Nc1ccc2c(c1)CCC2)c1ccc(Br)s1`, the percent activity (GTP binding) is 98%.

Consider `O=C(/C=C/c1ccc(Cl)c([N+](=O)[O-])c1)c1cccnc1`, for which the percent activity (GTP binding) is 79% (active).

`O=C(CSc1ncnc2c1nnn2Cc1ccc(F)cc1)NC1CCCC1`: the percent activity (GTP binding) is 96%.

`O=C(CSc1ccccc1)Nc1ccc(NC(=O)c2ccco2)cc1`: the percent activity (GTP binding) was 100%.

For the compound `Cc1ccccc1CN1C[C@@H]2C[C@@H](c3ccc4nsnc4c3)N3CCC[C@@]23C1=O`, the percent activity (GTP binding) is 101%.

For the compound `O=[N+]([O-])c1cccc(/C([O-])=C(/C(=S)Nc2ccccc2F)[n+]2ccccc2)c1`, the percent activity (GTP binding) is 95%.

Take `COC(=O)C1=CN(Cc2ccc(OC)c(OC)c2)C=C(C(=O)OC)C1c1cccs1`: the percent activity (GTP binding) was 99%.

In the case of `Nc1ccc(-c2sc(N)nc2-c2ccccc2)cc1`, the percent activity (GTP binding) was 97%.

Turning to `CCOc1ccc(N(CC(=O)NCCc2ccc(OC)cc2)S(C)(=O)=O)cc1`, the percent activity (GTP binding) is 100%.

As to `Cc1ccc([N+](=O)[O-])c(OCCCNCC(C)O)c1` (stereo not drawn), the percent activity (GTP binding) is 103%.

In the case of `O=C(COc1cc(Cl)c(Cl)cc1Cl)NCCc1ccccn1`, the percent activity (GTP binding) was 94%.

In the case of `O=C(Cn1cnc([N+](=O)[O-])n1)NCCc1ccccc1`, the percent activity (GTP binding) is 97%.

As to `CCOC(=O)C1(Cc2cccc(OC)c2)CCCN(S(=O)(=O)c2cccnc2)C1` (stereo not drawn), the percent activity (GTP binding) was 100%.

`O=C(Cc1ccc(F)cc1)N/N=C/c1ccc2c(c1)OCO2`: the percent activity (GTP binding) was 97%.

As to `CCOC(=O)CSc1nc2c(sc(=S)n2CCc2ccccc2)c(=O)n1Cc1ccco1`, the percent activity (GTP binding) was 99%.

Turning to `Cc1cc(C)n(-c2ccc(C(=O)O)cc2[N+](=O)[O-])n1`, the percent activity (GTP binding) is 98%.

As for `COc1cc(/C=N/Nc2ccc(C)cc2)cc(Br)c1O`, the percent activity (GTP binding) is 100%.

With `COc1ccc(NC(=O)CN2C(=O)CSC2=O)cc1`, the percent activity (GTP binding) is 98%.

Turning to `CC(=O)Nc1nc(N(C)C)nc(N(C)C)n1`, the percent activity (GTP binding) was 97%.

Regarding `COC(=O)c1cc(NC(=O)CN2CCN(C(C)=O)CC2)cc(C(=O)OC)c1`, the percent activity (GTP binding) is 99%.

For `Cc1ccc(SC(CC(=O)c2ccc(C(C)(C)C)cc2)C(=O)O)cc1` (stereo not drawn), the percent activity (GTP binding) is 77% (active).

As to `CCn1c(COc2c(C)cccc2C)nnc1SCc1nc2ccccc2c(=O)[nH]1`, the percent activity (GTP binding) was 94%.

With `COc1cc(OC)c(C(=O)OCC(=O)N2CC(=O)Nc3ccccc32)cc1OC`, the percent activity (GTP binding) is 103%.

On to `CCS(=O)(=O)c1ccc(C(=O)NC)c(Cl)c1Cl`, for which the percent activity (GTP binding) is 91%.

Take `O=C(c1ccc(OC2CCN(Cc3ccccn3)CC2)cc1)N1CCCCCC1`: the percent activity (GTP binding) was 96%.

In the case of `CCCSc1nc2[nH]ncc2c(=O)[nH]1`, the percent activity (GTP binding) is 100%.
